Laboratory results reported in paper PMC4336329 (PLoS ONE, 2015).
Out of some 310,000 compounds screened, about 14,000 (4.5%) showed an effect of 50% or more. The effect is printed as a negative number. The list comes from a sample in which strong results are over-represented; it also holds similar structures and randomly drawn compounds.

Molecular target: human ether-à-go-go-related gene (hERG) potassium channel (human, UniProt Q12809)
Assay: primary screen, population patch clamp on CHO cells stably expressing hERG; higher = less effect of the substance
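Note: peak tail current of the secondary pulse compared with the same well before compound.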

Chain of human ether-à-go-go-related gene (hERG) potassium channel (Q12809 whole entry, looked up): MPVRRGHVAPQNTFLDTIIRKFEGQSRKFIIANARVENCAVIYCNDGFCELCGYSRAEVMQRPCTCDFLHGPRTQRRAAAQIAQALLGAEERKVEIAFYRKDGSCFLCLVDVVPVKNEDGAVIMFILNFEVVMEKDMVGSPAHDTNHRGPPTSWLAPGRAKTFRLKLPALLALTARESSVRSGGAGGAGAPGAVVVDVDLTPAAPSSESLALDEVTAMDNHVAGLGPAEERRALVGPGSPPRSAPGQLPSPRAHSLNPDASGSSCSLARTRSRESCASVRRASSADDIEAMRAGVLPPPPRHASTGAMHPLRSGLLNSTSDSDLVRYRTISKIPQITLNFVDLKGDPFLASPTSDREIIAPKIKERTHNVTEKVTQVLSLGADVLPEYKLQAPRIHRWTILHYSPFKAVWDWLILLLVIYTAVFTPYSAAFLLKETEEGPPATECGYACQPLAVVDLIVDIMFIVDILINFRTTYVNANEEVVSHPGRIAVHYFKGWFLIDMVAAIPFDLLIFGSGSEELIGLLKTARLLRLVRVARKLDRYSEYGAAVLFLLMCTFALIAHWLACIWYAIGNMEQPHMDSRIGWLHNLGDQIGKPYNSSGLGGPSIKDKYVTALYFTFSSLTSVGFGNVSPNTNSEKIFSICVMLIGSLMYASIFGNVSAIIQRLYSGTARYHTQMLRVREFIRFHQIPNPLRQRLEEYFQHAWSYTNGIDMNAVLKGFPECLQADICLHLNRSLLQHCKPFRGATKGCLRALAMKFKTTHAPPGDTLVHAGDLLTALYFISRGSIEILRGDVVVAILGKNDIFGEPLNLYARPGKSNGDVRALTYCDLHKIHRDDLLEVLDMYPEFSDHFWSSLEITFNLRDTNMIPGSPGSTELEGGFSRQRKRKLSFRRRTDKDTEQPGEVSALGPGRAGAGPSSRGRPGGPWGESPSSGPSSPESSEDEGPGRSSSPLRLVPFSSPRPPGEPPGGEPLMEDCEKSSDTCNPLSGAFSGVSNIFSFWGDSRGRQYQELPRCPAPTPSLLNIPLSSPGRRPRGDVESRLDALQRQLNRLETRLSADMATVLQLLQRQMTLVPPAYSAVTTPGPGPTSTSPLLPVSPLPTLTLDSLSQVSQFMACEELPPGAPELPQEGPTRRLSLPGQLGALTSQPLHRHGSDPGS

Row | SMILES | hERG current change (%, negative = inhibition) at 10uM [%]
1 | CCc1ccccc1NS(=O)(=O)c1cc(C)ccc1OC | -5.89
2 | CN1CCC(N(C)C(=S)Nc2ccc(SC(F)F)cc2)CC1 | -56.6
3 | COc1ccc(CCNCc2ccncc2)cc1.O=C(O)C(=O)O | -13.7
4 | CCc1ccc2c(c1)C1(SC(NC(C)=O)=NN1C(C)=O)C(=O)N2CC (stereo not drawn) | -0.0665
5 | CCOCCn1c(=O)c2c(nc3n2CCCN3CCc2ccccc2)n(C)c1=O | -22.8
6 | O=c1[nH]c2ccccc2c(O)c1-[n+]1ccccc1.[Cl-] | 22.5
7 | CCOC(=O)N1CCC(NC(=O)c2cc3c(=O)[nH]c4ccccc4c3n2C)CC1 | -3.23
8 | O=C(O)CCC(=O)Nc1ccc(F)cc1 | 12.7
9 | Cc1cc(=O)n(C)c(=O)n1CCCCCCOc1ccc([N+](=O)[O-])cc1 | -63.9
10 | Cn1c(SCC(=O)Nc2ccc(Cl)cn2)nnc1C1CC1 | -3.25
11 | CN(CC(=O)Nc1ccc(Cl)c(C(F)(F)F)c1)C(=O)c1cn2ccccc2n1 | -61.9
12 | CCN(CC)S(=O)(=O)c1cccc(C(=O)Nc2ccc(C#N)cc2)c1 | -77.3
13 | CC1(C)Cc2c(C#N)c(NCc3ccco3)nc(-c3ccco3)c2CO1 | -8.94
14 | O=C(NCc1n[nH]c(=S)n1-c1cccc(C(F)(F)F)c1)c1ccc(S(=O)(=O)N2CCCCC2)cc1 | 16.5
15 | CCOC(=O)C1CCCN(C(=O)c2ccc(Cl)cc2)C1 (stereo not drawn) | 0.557
16 | COc1ccccc1CN1CC(C(=O)NCc2ccc(C)c(F)c2)CCC1=O (stereo not drawn) | 0.721
17 | CCN(CC)S(=O)(=O)c1cc(C(=O)Nc2cc(C)[nH]n2)ccc1Cl | -10.3
18 | O=C(CCCCCN1C(=O)CCC1=O)Nc1ccc2c(c1)OCCO2 | 8.47
19 | O=C(NCc1ccccc1)C1CCN(S(=O)(=O)N2CCCCCC2)CC1 | -11
20 | O=C(NC(=S)NNC(=O)[C@H]1C[C@@H]1c1ccccc1)c1ccc(F)cc1 | 3.86
21 | Cc1ccc2nc(C3CCN(CC(=O)Nc4ccc5c(c4)OCCO5)CC3)[nH]c2c1 | -50.6
22 | CCOC(=O)CSc1nnc(CCc2nc3ccccc3[nH]2)n1C | -0.184
23 | CCO[C@@H]1OC(C(=O)NCc2nc3ccccc3[nH]2)=C[C@H](c2csc3ccccc23)[C@H]1CCCO | -34.1
24 | CN(C)CCCN1C(=O)c2cccc3cccc(c23)C1=O | -16
25 | Cc1ccc(CSCC(=O)N(C)CC(=O)Nc2ccc(C)cc2)cc1 | -2.48
26 | COC(=O)CSc1ncnc2c1sc1nc3c(cc12)COC(C)(C)C3 | 23.5
27 | CCN(CC)C(=O)COc1ccc(-c2nnc(N3CCCCC3)c3ccccc23)cc1 | -25.4

Row | SMILES | hERG current change (%, negative = inhibition) at 10uM [%]
28 | O=[N+]([O-])c1ccccc1S(=O)(=O)NCCc1ccncc1 | 14.9
29 | O=C(c1cc(COc2ccc(F)cc2Cl)on1)N1CCN(C2CCCCC2)C(=O)C1 | -67.9
30 | N/C(=N\OC(=O)CCC1CCCC1)c1cccc([N+](=O)[O-])c1 | -70.4
31 | Cc1ccc(CN2CC(C(=O)NCCC3=CCCCC3)CC2=O)cc1 (stereo not drawn) | -19.6
32 | Cn1cc(C(=O)c2ccc(Cl)cc2Cl)cc1C(=O)N/N=C(\N)COc1cccc(C(F)(F)F)c1 | -4.61
33 | COCCNC(=O)c1sc2ncn(CC(=O)Nc3ccc(C)c(Cl)c3)c(=O)c2c1C | 10.5
34 | CC(C)CN1CCC(=O)N([C@H](CSc2ccccc2)Cc2ccccc2)CC1 | -67.9
35 | O=C(COC(=O)c1cccc(Br)c1)Nc1cccc2c1C(=O)c1ccccc1C2=O | 4.56
36 | NC(=O)CSc1cn(Cc2ccc(F)cc2)c2ccccc12 | 2.24
37 | COc1ccc(CN(C)C(=S)Nc2ccc(Cl)cc2)cc1 | -20.7
38 | Nc1ccccc1Nc1ccccc1 | -13.6
39 | CCN(CC)S(=O)(=O)c1ccc(/C=C/C(=O)Nc2c(C)n(C)n(-c3ccccc3)c2=O)cc1 | 19.4
40 | CSc1ccc(CN(C)CC(=O)NCc2ccc(F)cc2)cc1 | -70.1
41 | O=C(CNC(=O)c1ccc(F)cc1)NCc1ccccn1 | -1.73
42 | COc1ccc(-n2c(-c3ccc(Br)cc3)c[n+]3c2CCC3)cc1.[Br-] | -56
43 | CCc1ccc(CCOc2ccc(CC3SC(=O)NC3=O)cc2)nc1.Cl (stereo not drawn) | 4.26
44 | COc1cc(Cn2nnc3ccccc32)cc(Br)c1O | 3
45 | c1csc(CNc2ncnc3ccc(-c4ccoc4)cc23)c1 | -13.4
46 | COCCCNCCC(CCC(C)C)c1ccc2c(c1)OCO2.Cl (stereo not drawn) | -80.2
47 | CC(=O)c1ccc(NC(=O)c2cc(C)nc3ccccc23)cc1 | 16.5
48 | CN(Cc1ccccc1)C(=S)Nc1ccc(OC(F)F)cc1 | -21.2
49 | O=C(O)CCCC(=O)NCc1ccccn1 | 11.1
50 | COc1ccc(-c2nnc(OCc3ccccc3)c3ccccc23)cc1 | 1.82
51 | CCOC(=O)N1CCN(Cc2cccs2)CC1 | 24.3
52 | Cc1cc(C(F)F)n2nc(C(=O)Nc3sc4c(c3C#N)CCC4)nc2n1 | 18.3
53 | O=C(O)C(Cc1c[nH]c2ccccc12)N1C(=O)c2ccccc2C1=O (stereo not drawn) | -2.61
54 | O=C(N1CCCCC1)N1CCN(S(=O)(=O)c2ccccc2)CC1 | 10.4
